Consider one sequence from publication PMC7862700, “An all-to-all approach to the identification of sequence-specific readers for epigenetic DNA modifications on cytosine”.

What all share (assay): DAPPL (digital affinity profiling via proximity ligation, sequencing); 10 mM Tris-HCl pH 7.5, 50 mM NaCl, 1 mM DTT, 4% glycerol, room temperature, 30 min; GST-TFs on glutathione beads, 16-mer random dsDNA library, 0.1% formaldehyde crosslink after washing; high values mean tight binding
The target of one assay is T1, FEV (Homo sapiens, UniProt Q99581 1-238).
T1 sequence: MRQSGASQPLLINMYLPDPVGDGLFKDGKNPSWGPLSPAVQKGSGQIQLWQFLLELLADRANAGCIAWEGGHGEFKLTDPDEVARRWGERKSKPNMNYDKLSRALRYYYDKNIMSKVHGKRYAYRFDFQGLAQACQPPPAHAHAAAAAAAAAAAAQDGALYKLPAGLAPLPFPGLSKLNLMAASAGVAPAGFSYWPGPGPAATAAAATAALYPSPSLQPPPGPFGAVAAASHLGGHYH
Particulars: protein: recombinant; tags: N-terminal GST; dsDNA, one strand shown. An outline of the steps: (§1)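 Binding signal is each hexamer's read frequency for a factor divided by its frequency in the tag-only sample. The factors were GST-fused human transcription factors from yeast, captured on glutathione beads, DNA-barcoded and pooled with that sample. Pools were incubated with 200 nmole of a random double-stranded 16-mer DNA library in Tris/NaCl/DTT/glycerol buffer at room temperature for 30 min, then washed, crosslinked with 0.1% formaldehyde, proximity-ligated with BsaI/T4 ligase (1 h, 37 °C), PCR-amplified and sequenced on an Illumina NextSeq500.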

The target of the next assay is ETV5 (Homo sapiens, UniProt P41161 1-510). As to conditions: protein: recombinant; tags: N-terminal GST; dsDNA, one strand shown. An outline of the steps:
as §1

The target of the next assay is HSF1 (Homo sapiens, UniProt Q00613 1-529). As to conditions: protein: recombinant; tags: N-terminal GST; chain copies: 3; dsDNA, one strand shown. A digest of the protocol: as §1
Chain of HSF1 (Q00613 whole entry): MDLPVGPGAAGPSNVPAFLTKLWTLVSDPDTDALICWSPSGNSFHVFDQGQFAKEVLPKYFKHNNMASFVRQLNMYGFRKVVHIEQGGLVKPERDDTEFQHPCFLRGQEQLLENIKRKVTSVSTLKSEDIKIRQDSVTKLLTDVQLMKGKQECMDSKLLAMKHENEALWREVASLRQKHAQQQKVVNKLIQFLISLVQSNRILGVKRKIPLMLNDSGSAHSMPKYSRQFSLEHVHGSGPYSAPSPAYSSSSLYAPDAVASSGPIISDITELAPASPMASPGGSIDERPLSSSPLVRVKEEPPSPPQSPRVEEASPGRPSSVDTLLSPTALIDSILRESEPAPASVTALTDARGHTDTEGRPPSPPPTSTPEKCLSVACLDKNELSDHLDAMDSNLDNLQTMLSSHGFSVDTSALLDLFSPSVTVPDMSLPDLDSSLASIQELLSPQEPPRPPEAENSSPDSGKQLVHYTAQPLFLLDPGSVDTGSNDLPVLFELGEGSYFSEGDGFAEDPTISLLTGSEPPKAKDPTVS
The next assay deals with T2, SPIC (Homo sapiens, UniProt Q8N5J4 1-248).
T2 sequence: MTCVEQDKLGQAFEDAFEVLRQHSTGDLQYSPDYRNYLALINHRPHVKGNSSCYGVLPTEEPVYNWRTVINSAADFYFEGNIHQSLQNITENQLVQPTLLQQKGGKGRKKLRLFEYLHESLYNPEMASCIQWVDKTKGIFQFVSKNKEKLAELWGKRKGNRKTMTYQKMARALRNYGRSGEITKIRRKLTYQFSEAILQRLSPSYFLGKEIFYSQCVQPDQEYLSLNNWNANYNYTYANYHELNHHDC
As to conditions: protein: recombinant; tags: N-terminal GST; dsDNA, one strand shown. An outline of the steps:
as §1

A further assay concerns the target ELF4 (Homo sapiens, UniProt Q99607 1-663). Particulars: protein: recombinant; tags: N-terminal GST; dsDNA, one strand shown. An outline of the steps:
as §1

In the next assay the target is T3, ELK4 (Homo sapiens, UniProt P28324-2 1-405).
T3 sequence: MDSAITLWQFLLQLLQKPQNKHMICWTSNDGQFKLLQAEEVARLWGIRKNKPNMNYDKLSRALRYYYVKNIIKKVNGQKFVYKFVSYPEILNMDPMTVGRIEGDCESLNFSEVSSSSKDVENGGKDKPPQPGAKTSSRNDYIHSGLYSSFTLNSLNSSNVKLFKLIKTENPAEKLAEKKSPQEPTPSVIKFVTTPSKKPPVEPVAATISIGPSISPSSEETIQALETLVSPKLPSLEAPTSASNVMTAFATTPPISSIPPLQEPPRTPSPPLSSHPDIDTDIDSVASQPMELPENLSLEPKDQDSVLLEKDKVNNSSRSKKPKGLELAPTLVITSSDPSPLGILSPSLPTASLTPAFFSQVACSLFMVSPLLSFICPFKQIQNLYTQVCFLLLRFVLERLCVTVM
As to conditions: protein: recombinant; tags: N-terminal GST; dsDNA, one strand shown. A digest of the protocol: as §1

For a further assay, the target named is T4, ETV2 (Homo sapiens, UniProt O00321 1-342).
T4 sequence: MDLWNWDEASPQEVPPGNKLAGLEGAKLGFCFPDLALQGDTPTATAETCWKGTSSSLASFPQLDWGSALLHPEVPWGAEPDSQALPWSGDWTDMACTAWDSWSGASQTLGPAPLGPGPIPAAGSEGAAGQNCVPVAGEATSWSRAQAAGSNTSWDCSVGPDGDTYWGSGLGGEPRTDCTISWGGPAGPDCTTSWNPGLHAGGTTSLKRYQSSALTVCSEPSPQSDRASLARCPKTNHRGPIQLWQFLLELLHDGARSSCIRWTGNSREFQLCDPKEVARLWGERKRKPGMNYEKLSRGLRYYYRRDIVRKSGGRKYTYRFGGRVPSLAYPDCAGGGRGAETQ
Particulars: protein: recombinant; tags: N-terminal GST; dsDNA, one strand shown. An outline of the steps: as §1

In a further assay the target is T5, ELF3 (Homo sapiens, UniProt P78545 1-371).
T5 sequence: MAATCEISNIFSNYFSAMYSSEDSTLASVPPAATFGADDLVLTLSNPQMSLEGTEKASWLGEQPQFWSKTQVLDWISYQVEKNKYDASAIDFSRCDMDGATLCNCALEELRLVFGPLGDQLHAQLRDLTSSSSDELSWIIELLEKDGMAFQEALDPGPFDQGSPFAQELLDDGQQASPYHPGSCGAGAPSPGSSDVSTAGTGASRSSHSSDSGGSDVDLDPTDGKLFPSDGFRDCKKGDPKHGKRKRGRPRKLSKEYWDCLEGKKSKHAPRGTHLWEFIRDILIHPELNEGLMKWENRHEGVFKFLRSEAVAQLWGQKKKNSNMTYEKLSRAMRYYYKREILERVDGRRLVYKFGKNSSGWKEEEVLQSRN
Particulars: protein: recombinant; tags: N-terminal GST; dsDNA, one strand shown. An outline of the steps: as §1

The next assay addresses CRX (Homo sapiens, UniProt O43186 1-299). Particulars: protein: recombinant; tags: N-terminal GST; dsDNA, one strand shown. An outline of the steps:
as §1

A further assay deals with ETV1 (Homo sapiens, UniProt P50549 1-477). Particulars: protein: recombinant; tags: N-terminal GST; dsDNA, one strand shown. An outline of the steps:
as §1

Another assay deals with T6, ERF (Homo sapiens, UniProt P50548 1-548).
T6 sequence: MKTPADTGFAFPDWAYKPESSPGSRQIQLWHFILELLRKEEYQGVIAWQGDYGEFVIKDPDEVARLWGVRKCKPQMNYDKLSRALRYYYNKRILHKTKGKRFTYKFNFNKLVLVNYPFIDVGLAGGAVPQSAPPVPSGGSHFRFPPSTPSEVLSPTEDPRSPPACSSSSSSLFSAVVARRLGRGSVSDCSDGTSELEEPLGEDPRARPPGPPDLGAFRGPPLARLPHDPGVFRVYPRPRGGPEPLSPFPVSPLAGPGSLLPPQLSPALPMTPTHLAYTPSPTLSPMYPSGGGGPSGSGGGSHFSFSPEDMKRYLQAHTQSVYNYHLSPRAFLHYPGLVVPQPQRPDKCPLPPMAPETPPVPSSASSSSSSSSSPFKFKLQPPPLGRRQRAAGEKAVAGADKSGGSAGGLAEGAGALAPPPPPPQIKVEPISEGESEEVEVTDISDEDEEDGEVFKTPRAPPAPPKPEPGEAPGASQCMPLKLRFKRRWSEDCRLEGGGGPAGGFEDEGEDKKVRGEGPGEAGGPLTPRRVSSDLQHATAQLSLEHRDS
Particulars: protein: recombinant; tags: N-terminal GST; dsDNA, one strand shown. A digest of the protocol: as §1

A further assay deals with T7, ETV3L (Homo sapiens, UniProt Q6ZN32 1-361).
T7 sequence: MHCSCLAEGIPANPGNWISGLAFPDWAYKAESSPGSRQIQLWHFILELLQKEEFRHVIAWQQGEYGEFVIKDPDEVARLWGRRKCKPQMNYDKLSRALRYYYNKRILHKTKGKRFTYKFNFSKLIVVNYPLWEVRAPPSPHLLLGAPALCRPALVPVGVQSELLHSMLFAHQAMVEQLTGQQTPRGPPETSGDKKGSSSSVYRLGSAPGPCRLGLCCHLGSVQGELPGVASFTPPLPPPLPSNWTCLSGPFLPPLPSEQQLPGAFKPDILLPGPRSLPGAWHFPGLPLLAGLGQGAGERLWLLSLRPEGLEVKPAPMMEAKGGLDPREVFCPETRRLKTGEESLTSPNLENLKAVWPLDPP
Particulars: protein: recombinant; tags: N-terminal GST; dsDNA, one strand shown. An outline of the steps: as §1

A further assay concerns the target T8, ETS2 (Homo sapiens, UniProt P15036 1-469).
T8 sequence: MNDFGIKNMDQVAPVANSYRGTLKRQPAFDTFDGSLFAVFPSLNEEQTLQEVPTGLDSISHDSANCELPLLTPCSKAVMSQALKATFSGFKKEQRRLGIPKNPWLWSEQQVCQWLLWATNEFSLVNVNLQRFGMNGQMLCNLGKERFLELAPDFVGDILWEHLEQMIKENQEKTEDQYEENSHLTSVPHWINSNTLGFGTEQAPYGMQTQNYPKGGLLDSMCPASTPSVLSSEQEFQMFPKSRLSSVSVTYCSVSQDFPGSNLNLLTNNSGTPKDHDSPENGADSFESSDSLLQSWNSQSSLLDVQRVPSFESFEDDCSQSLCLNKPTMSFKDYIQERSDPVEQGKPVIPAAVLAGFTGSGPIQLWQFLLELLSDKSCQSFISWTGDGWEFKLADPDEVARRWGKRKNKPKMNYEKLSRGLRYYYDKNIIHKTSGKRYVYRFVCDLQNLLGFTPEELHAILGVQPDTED
Particulars: protein: recombinant; tags: N-terminal GST; dsDNA, one strand shown. A digest of the protocol:
as §1

For a further assay, the target named is T9, SPDEF (Homo sapiens, UniProt O95238 1-335).
T9 sequence: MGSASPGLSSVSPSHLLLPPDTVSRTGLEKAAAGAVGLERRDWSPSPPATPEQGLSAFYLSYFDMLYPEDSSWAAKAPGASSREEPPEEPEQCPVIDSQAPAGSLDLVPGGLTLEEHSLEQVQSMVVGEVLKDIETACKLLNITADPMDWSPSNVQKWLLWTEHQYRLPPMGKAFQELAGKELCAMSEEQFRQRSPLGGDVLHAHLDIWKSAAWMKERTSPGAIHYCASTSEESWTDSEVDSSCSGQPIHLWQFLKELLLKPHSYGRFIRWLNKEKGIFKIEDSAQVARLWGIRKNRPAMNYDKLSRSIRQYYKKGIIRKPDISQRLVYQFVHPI
As to conditions: protein: recombinant; tags: N-terminal GST; dsDNA, one strand shown. An outline of the steps:
as §1

A further assay addresses T10, ETV7 (Homo sapiens, UniProt Q9Y603 1-341).
T10 sequence: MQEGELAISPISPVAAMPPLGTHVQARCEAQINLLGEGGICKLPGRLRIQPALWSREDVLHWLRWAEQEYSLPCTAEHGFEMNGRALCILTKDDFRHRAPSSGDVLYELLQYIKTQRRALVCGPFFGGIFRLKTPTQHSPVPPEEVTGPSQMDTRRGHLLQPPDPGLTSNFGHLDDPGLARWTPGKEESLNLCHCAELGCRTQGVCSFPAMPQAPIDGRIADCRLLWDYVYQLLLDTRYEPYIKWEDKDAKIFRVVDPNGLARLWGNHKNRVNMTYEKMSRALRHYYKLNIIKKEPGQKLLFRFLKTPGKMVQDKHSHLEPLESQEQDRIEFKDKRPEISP
As to conditions: protein: recombinant; tags: N-terminal GST; dsDNA, one strand shown. A digest of the protocol: as §1

The target of a further assay is T11, ELF5 (Homo sapiens, UniProt Q9UKW6-2 1-255).
T11 sequence: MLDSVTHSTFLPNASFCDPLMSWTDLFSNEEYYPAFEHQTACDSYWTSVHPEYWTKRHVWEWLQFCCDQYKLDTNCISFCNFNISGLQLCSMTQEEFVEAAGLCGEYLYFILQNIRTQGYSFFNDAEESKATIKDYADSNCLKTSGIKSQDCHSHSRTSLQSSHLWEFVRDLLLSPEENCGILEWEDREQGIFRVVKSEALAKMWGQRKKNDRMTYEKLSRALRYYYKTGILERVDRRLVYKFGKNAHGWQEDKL
Particulars: protein: recombinant; tags: N-terminal GST; dsDNA, one strand shown. An outline of the steps: as §1

Another assay has as its target T12, ETV3 (Homo sapiens, UniProt P41162-2 1-143).
T12 sequence: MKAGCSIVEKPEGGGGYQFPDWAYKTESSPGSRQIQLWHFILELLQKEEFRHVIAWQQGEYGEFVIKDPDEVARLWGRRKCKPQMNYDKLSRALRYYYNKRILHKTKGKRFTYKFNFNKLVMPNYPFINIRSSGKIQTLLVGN
As to conditions: protein: recombinant; tags: N-terminal GST; dsDNA, one strand shown. A digest of the protocol: as §1

The target of the next assay is ETV6 (Homo sapiens, UniProt P41212 1-452). As to conditions: protein: recombinant; tags: N-terminal GST; dsDNA, one strand shown. A digest of the protocol:
as §1

Chain of CRX (O43186 whole entry): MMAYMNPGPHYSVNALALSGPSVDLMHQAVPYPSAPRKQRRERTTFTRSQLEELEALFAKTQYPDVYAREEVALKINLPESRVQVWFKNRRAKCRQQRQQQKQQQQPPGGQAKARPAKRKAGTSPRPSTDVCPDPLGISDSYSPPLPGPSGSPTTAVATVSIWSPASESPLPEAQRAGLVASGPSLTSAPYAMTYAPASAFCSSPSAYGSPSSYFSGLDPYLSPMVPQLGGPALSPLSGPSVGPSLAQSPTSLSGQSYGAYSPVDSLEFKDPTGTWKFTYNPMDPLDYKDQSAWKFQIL
Chain of ETV5 (P41161 whole entry): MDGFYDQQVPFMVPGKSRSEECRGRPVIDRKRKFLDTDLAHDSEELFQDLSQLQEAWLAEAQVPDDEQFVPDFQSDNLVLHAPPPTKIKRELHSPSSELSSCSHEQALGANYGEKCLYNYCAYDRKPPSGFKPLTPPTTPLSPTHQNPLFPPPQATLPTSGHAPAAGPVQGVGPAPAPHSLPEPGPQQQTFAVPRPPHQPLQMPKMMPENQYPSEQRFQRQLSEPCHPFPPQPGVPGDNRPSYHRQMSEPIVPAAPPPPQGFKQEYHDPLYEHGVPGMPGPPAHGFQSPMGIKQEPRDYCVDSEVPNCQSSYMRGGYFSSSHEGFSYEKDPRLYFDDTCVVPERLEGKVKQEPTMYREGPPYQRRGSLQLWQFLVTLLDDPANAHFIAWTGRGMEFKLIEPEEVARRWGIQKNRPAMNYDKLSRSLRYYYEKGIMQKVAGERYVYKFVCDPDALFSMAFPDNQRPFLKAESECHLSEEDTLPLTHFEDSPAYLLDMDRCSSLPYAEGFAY
Chain of ETV1 (P50549 whole entry): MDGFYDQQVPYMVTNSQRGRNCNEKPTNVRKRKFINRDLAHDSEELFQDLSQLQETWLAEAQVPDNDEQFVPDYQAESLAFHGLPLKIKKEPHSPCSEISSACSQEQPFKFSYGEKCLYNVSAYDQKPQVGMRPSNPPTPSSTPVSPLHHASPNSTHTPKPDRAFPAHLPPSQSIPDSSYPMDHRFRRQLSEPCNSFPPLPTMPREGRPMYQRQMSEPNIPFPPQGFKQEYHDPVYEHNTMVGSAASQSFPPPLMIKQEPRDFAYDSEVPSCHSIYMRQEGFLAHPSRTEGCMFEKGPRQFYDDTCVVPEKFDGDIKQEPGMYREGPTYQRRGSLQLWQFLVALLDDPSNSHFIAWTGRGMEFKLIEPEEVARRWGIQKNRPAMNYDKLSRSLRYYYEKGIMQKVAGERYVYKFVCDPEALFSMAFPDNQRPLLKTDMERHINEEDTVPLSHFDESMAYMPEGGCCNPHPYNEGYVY
Chain of ETV6 (P41212 whole entry): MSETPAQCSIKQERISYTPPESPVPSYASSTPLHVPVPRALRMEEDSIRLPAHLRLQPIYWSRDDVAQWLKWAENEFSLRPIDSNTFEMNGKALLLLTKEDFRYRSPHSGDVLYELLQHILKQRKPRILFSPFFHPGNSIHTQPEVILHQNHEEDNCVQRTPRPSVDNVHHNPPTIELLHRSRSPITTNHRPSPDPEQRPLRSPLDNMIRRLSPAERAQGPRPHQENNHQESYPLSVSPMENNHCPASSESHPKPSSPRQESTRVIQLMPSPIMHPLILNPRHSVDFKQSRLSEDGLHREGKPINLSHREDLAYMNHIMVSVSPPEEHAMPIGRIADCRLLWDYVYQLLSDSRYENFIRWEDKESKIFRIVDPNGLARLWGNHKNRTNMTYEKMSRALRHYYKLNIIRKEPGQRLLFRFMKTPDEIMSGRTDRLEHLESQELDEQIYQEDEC
Chain of ELF4 (Q99607 whole entry): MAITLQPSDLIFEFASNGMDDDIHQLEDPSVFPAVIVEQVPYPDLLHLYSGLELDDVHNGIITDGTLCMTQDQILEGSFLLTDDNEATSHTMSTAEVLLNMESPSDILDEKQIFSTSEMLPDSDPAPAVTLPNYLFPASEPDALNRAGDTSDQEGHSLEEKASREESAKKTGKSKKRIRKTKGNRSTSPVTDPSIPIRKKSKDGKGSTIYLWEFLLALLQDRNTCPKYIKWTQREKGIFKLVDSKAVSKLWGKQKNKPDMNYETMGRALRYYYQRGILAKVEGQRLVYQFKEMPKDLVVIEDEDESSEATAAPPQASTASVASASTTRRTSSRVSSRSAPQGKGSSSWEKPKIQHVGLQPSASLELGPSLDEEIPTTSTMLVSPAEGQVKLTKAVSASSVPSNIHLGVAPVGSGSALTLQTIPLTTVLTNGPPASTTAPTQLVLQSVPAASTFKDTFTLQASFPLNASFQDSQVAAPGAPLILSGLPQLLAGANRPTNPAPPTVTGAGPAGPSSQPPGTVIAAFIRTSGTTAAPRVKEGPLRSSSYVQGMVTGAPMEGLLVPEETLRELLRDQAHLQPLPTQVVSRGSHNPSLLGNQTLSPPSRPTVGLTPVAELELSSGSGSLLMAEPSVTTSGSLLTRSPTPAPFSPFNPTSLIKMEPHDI

With CTAGCA, the binding signal with FEV is 1.27 fold enrichment (6-mer frequency, TF over GST control); with ETV5, 1.25 fold enrichment (6-mer frequency, TF over GST control); with HSF1 it was 2.11 fold enrichment (6-mer frequency, TF over GST control); with SPIC it was 1.11 fold enrichment (6-mer frequency, TF over GST control); with ELF4 it was 1.3 fold enrichment (6-mer frequency, TF over GST control); with ELK4, 1.25 fold enrichment (6-mer frequency, TF over GST control). The binding signal with ETV2 was 1.35 fold enrichment (6-mer frequency, TF over GST control); in the assay with ELF3, 1.21 fold enrichment (6-mer frequency, TF over GST control); with CRX it was 1.34 fold enrichment (6-mer frequency, TF over GST control); with ETV1, 1.24 fold enrichment (6-mer frequency, TF over GST control); with ERF, 1.21 fold enrichment (6-mer frequency, TF over GST control); in the assay with ETV3L, 1.28 fold enrichment (6-mer frequency, TF over GST control). In addition, the binding signal with ETS2 was 1.18 fold enrichment (6-mer frequency, TF over GST control); with SPDEF, 1.16 fold enrichment (6-mer frequency, TF over GST control); with ETV7, 1.33 fold enrichment (6-mer frequency, TF over GST control); in the assay with ELF5 it was 1.12 fold enrichment (6-mer frequency, TF over GST control); with ETV3 it was 1.18 fold enrichment (6-mer frequency, TF over GST control); with ETV6, 1.18 fold enrichment (6-mer frequency, TF over GST control).
